From PubChem
A selection: hits, their analogues and other compounds. The true share with any hit is near 2.1%.
aSyn yeast inh = inhibitors of alpha-synuclein toxicity in yeast; 0.14% of 370,000 active; Yeast expressing alpha-synuclein, growth rescue, BacTiter-Glo, 24 h; AID 652106; Potency, µM (titrated, usually from 46.1 µM), hits mostly activators; note: nearly all actives have a fitted effect of over 65% in size
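Rescue of yeast growth: cells expressing toxic alpha-synuclein, induced in galactose at OD600 0.02, incubated with compound 24 h at 30 C. ATP luminescence quantified growth; inhibitors of toxicity appear as activators.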
Abeta rescue = compounds reversing amyloid beta toxicity in yeast. yeast expressing A-beta42, growth rescue, OD600, 48 h; response scale: 0% DMSO, 100% iron-clioquinol control. Potency, µM (top dose mostly 46.1 µM), usual class: activators. 0.063% of 410,000 active; note: nearly all actives have a fitted effect of over 55% in size
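Yeast growth medium received pinned compounds, then yeast cells expressing toxic A-beta were added; plates incubated at 30 C for 48 hr. Growth read as absorbance at 600 nm, normalized to DMSO and equimolar FeCl3 plus clioquinol controls.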
TDP43 rescue = rescues yeast growth from TDP-43 toxicity. 1.8% of 410,000 active. TDP-43 expressing yeast growth rescue, BacTiter-Glo, 24 h. Potency, µM (titrated, usually from 46.1 µM), most hits filed as activators; note: nearly all actives have a fitted effect of over 50% in size
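Yeast cells expressing TDP-43 under galactose induction are exposed to compounds for 24 hr at 30 deg C. BacTiter-Glo luminescence measures growth, so protective compounds score as activators.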
FUS yeast rescue = FUS proteinopathy suppression in yeast. S. cerevisiae FUS-expressing, growth rescue, OD600, 24 h. Potency, µM (titrated, usually from 76.6 µM), actives largely listed as activators. 0.24% of 390,000 active. AID 1347120; note: nearly all actives have a fitted effect of over 55% in size
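S. cerevisiae expressing FUS from galactose induction served as the toxicity model. Growth after 24hr at 30C, read as absorbance at 600 nm, indicates suppression of toxicity; compounds dosed at several concentrations.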
Each line names hits and unclear results; the compound was inactive in the other large screens. Calls come from the whole dose curve; as a rule, active = well fitted curve in the direction sought with a large enough effect; inconclusive = small, poorly fitted or top-dose-only effect, or another doubt; inactive = no such curve, though single readings can be large; an effect the other way counts as inactive or inconclusive.

Nc1ccc(Br)cc1C(=O)c1ccccc1	aSyn yeast inh inconclusive, TDP43 rescue 16µM
O=[N+]([O-])c1ccc(O)c([N+](=O)[O-])c1	none
N#CC1c2ccccc2C=CN1C(=O)c1ccc(N(CCCl)CCCl)cc1 (configuration not stated)	aSyn yeast inh 7.9µM
C=C(C=O)CC1CC(O)[C@]2(C)OC3C[C@@H]4OC5C[C@]6(C)O[C@]7(C)CCC8OC9C[C@]%10(C)OC(/C(C)=C\CO)C(O)CC%10OC9CC(C)C8OC7CC6O[C@]5(C)C/C=C\C4OC3CC2O1 (some centres not stated)	FUS yeast rescue inconclusive
O=C(c1ccco1)c1cn(Cc2ccc(Cl)cc2)c2ccccc12	Abeta rescue inconclusive, TDP43 rescue 13µM
COC(=O)C1=C(c2ccc(-c3ccccc3)c(F)c2)C[C@@H]2CC[C@H]1N2C(=O)N1CCOCC1	TDP43 rescue 20µM, FUS yeast rescue inconclusive
Cc1cc(C(=O)OCC(=O)Nc2ccc(F)cc2)c(C)n1C1CC1	TDP43 rescue 35µM (no result: FUS yeast rescue)
CC(C)C[C@H]1CN([C@@H](CC(C)C)CN2CCCC2CN2C(=S)NC[C@@H]2Cc2ccc(O)cc2)C(=S)N1CC1CCCCCC1 (some centres not stated)	TDP43 rescue inconclusive, FUS yeast rescue inconclusive
Cc1ccccc1-n1c(-c2ccc([N+](=O)[O-])cc2)nc2ccccc2c1=O	aSyn yeast inh 20µM, TDP43 rescue inconclusive
O=C1C=CC2C3C(=O)N(c4ccccc4)C(=O)C3C1N2Cc1ccccc1 (configuration not stated)	TDP43 rescue 13µM (no result: FUS yeast rescue)
Cc1ccc(S(=O)(=O)N(C)C[C@H]2Oc3ncc(Br)cc3C(=O)N([C@H](C)CO)C[C@@H]2C)cc1	aSyn yeast inh inconclusive, FUS yeast rescue inconclusive
COC(=O)C1=C(c2ccc(-c3ccccc3)c(F)c2)C[C@@H]2CC[C@H]1N2C(=O)N1CCCC1	TDP43 rescue 25µM, FUS yeast rescue inconclusive
Cc1cc2oc(=O)cc(-c3ccccc3)c2c(C)c1-c1ccc(CO)cc1	TDP43 rescue 35µM
Cc1ccc(-n2c(=S)[nH]c3ccccc3c2=O)cc1F	aSyn yeast inh inconclusive, TDP43 rescue inconclusive
Cc1cc(O)c2c(c1)OC(C)(C)C1=C2CC(C)CC1 (configuration not stated)	TDP43 rescue 13µM
Cc1cc(C(=O)OCC(=O)Nc2cccc(F)c2)c(C)n1C1CC1	TDP43 rescue inconclusive, FUS yeast rescue inconclusive
COC(=O)C1=C(c2ccc(OC(F)(F)F)cc2)C[C@@H]2CC[C@H]1N2C(=O)N1CCCCC1	TDP43 rescue 35µM, FUS yeast rescue inconclusive
Cc1nc2cc(OC(=O)N(C)Cc3cccc(-c4ccncc4)c3)ccc2s1	TDP43 rescue 10µM
Cn1c(O)c(C2=NNC(c3ccc(Cl)cc3)C2)c(=O)n(C)c1=O (configuration not stated)	Abeta rescue 14µM, TDP43 rescue inconclusive
CN(C)c1c([N+](=O)[O-])cc(N2C(=O)C=CC2=O)cc1[N+](=O)[O-]	none
CCOc1ccc(N2C(=O)/C(=C/c3ccc(C)o3)C(=O)NC2=S)cc1	none
CCOc1ccc(NS(=O)(=O)c2ccc(Cl)c(N=Nc3c(O)[nH]c(=S)[nH]c3=O)c2)cc1Br	aSyn yeast inh inconclusive
CN1c2ccc([N+](=O)[O-])cc2CC2(C(=O)NC(=O)N(c3ccc(Br)cc3)C2=O)C1c1ccccc1 (configuration not stated)	FUS yeast rescue 18µM
O=C(NCCc1ccc(F)cc1)C(=O)NCC(c1cccs1)S(=O)(=O)c1ccc(Cl)cc1 (configuration not stated)	TDP43 rescue inconclusive (no result: aSyn yeast inh)
COC(=O)C1=C(c2ccc3ccccc3c2)C[C@@H]2CC[C@H]1N2C(=O)N1CCCCC1	TDP43 rescue 20µM, FUS yeast rescue inconclusive
Nc1c(C(=O)NC2CCCC2)c2nc3ccccc3nc2n1CC1CCCO1 (configuration not stated)	TDP43 rescue 13µM, FUS yeast rescue inconclusive
Nc1ccc2c3c(cccc13)-c1ccccc1-2	TDP43 rescue 11µM
CC1(O)CCN2C(=O)CCc3cccc1c32 (configuration not stated)	TDP43 rescue 13µM
COC(=O)C1(C(=O)OC)C[C@H](c2ccc(OC)cc2)N(Cc2ccccc2OC)[C@@H]1c1ccccc1	aSyn yeast inh inconclusive
CC(C)OC(=O)C1C2c3ccccc3C(c3ccccc32)C1C(=O)O (configuration not stated)	TDP43 rescue inconclusive
O=[N+]([O-])c1ccc(Cl)c([N+](=O)[O-])c1	TDP43 rescue 11µM
